Measurements published in PubChem BioAssay (Tox21).
Values without a mark were called inactive. Inconclusive results are not listed. A call without a number means that no potency is given here. The source made the active and inactive calls. Unless noted, the call rests on the fitted dose curve; in most records, active means well fitted curve in the direction sought with a large enough effect in the repeat runs; inconclusive means weak or mixed curves; inactive means no such curve, though single readings can be large; an effect the other way counts as inactive or inconclusive.

Assays:
[1] = qHTS assay to identify small molecule agonists of the estrogen receptor beta (ER-beta) signaling pathway - cell viability counter screen (AID 1259380); further: nearly all actives have a fitted effect of over 30% in size; further: potency means the concentration at half of the fitted maximal effect
In short: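 ER-beta-UAS-bla HEK293T cells in medium with 2% charcoal-stripped FBS, pre-incubated 6 hr, then treated 16 hr at 37C. Cytotoxicity read in the same wells by CellTiter-Glo luminescence after 30 min at room temperature.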

[2] = biological target: Androgen receptor (Homo sapiens) (UniProt P10275); assay: qHTS assay to identify small molecule agonists of the androgen receptor (AR) signaling pathway in the presence of an antagonist (AID 1259381; calls by dose curve; further: nearly all actives have a fitted effect of over 15% in size)
In short: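 MDA-kb2 cells carrying MMTV-luciferase (AR/GR responsive), 3,000 cells/well, co-treated with 3.0 uM nilutamide final. Compounds at 15 concentrations, 16 hr at 37C without CO2. Luciferase luminescence read after 30 min with ONE-Glo.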

[3] = qHTS assay to identify small molecule antagonists of the estrogen receptor beta (ER-beta) signaling pathway - cell viability counter screen (AID 1259382); further: nearly all actives have a fitted effect of over 55% in size; further: potency means the concentration at half of the fitted maximal effect
In short: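 ER-beta-UAS-bla HEK293T cells in 2% charcoal-stripped FBS medium, treated with compound plus 1 nM 17-beta-estradiol for 16 h at 37C. Viability read by CellTiter-Glo luminescence after 30 min at room temperature in the same wells.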

[4] = biological target: Estrogen receptor (Homo sapiens) (UniProt P03372); assay: qHTS assay to identify small molecule agonists of the estrogen receptor alpha (ER-alpha) signaling pathway in the presence of an antagonist (AID 1259383; calls by dose curve; further: top concentration of the series differs between compounds; nearly all actives have a fitted effect of over 15% in size)
In short: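 VM7Luc4E2 cells express endogenous full-length ER-alpha with an ERE-luciferase reporter and were hormone-deprived for 5 days. Compounds at 15 concentrations were added with 10.0nM ICI-182,780 for 22hr at 37C. Luminescence was read with ONE-Glo.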

[5] = qHTS assay to identify small molecule agonists of the estrogen receptor alpha (ER-alpha) signaling pathway in the presence of an antagonist - cell viability counter screen (AID 1259386);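 further: cells exposed to compounds for 22 h at 37 °C before the viability read; nearly all actives have a fitted effect of over 30% in size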; further: potency means the concentration at half of the fitted maximal effect
In short: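 Cell viability in VM7Luc4E2 cells (endogenous full-length ER-alpha) measured by CellTiter-Fluor fluorescence in the same wells as the luciferase screen. Cells pre-cultured 5 days in charcoal-stripped serum, then treated 22 h with compounds at 15 concentrations plus 10.0nM ICI-182,780.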

[6] = biological target: Progesterone receptor (Homo sapiens) (UniProt P06401); assay: qHTS assay to identify small molecule agonists of the progesterone receptor (PR) signaling pathway (AID 1346784; calls by dose curve; further: nearly all actives have a fitted effect of over 30% in size)
In short: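 Seed PR-UAS-bla HEK 293T cells (2% charcoal-stripped FBS), incubate 6 hr at 37C; add compounds in DMSO, 16 hr at 37C; add LiveBLAzer B/G substrate, 2 hr RT; read fluorescence intensity.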

[7] = qHTS assay to identify small molecule antagonists of the progesterone receptor (PR) signaling pathway - cell viability counter screen (AID 1346798); further: nearly all actives have a fitted effect of over 50% in size; further: potency means the concentration at half of the fitted maximal effect
In short: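 Measures cytotoxicity in parallel with the PR antagonist reporter read: HEK293T PR-UAS-bla cells get compound and R5020 for 16 hr, and remaining viable cells are quantified by CellTiter-Glo luminescence.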

[8] = qHTS assay to identify small molecule agonists of the progesterone receptor (PR) signaling pathway - cell viability counter screen (AID 1346799; calls by dose curve; further: nearly all actives have a fitted effect of over 45% in size; further: potency means the concentration at half of the fitted maximal effect)
In short: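 Using the same plates as the PR reporter screen, HEK293T PR-UAS-bla cells received compounds for 16 hr at 37C and were then lysed with CellTiter-Glo; luminescence was read 30 min later at room temperature.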

[9] = biological target: Thyrotropin-releasing hormone receptor (Homo sapiens) (UniProt P34981); assay: qHTS assay to identify small molecule agonists of the thyrotropin-releasing hormone receptor (TRHR) signaling pathway (AID 1346891; calls by dose curve; further: series mostly up to about 58 µM)
In short: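 Overnight-plated (18 h, 37 °C, 5% CO2) TRHR-Hek293 cells; 2 h calcium dye at 37 °C; compound in DMSO; 3-min kinetic fluorescence read.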

[10] = Caspase-3/7 induction in HepG2 cells by small molecules, qHTS assay (AID 1346978); further: nearly all actives have a fitted effect of over 15% in size
In short: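 Wild-type HepG2 cells, 2,000/well, settled 5 hr at 37 C and 5% CO2, then compound-treated for 17 hr; caspase-3/7 activity read by luminescent Caspase-Glo 3/7 after 30 min at room temperature.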

[11] = Caspase-3/7 induction in CHO-K1 cells by small molecules, qHTS cell viability counter screen (AID 1346979); further: nearly all actives have a fitted effect of over 35% in size; further: potency means the concentration at half of the fitted maximal effect
In short: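 Multiplexed with Caspase-Glo 3/7 in CHO-K1 cells, this counter screen added CellTiter-Fluor after 16hr of compound exposure and recorded fluorescence 1hr later.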

[12] = Caspase-3/7 induction in CHO-K1 cells by small molecules, qHTS assay (AID 1346980); further: nearly all actives have a fitted effect of over 15% in size; further: potency means the concentration at half of the fitted maximal effect
In short: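 Wild-type CHO-K1 cells exposed to compounds for 17hr at 37 C, 5% CO2. Caspase-3/7 activity then measured by Caspase-Glo 3/7 luminescence after 30min at room temperature.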

[13] = qHTS assay to identify small molecule agonists or antagonists of the thyroid stimulating hormone receptor (TSHR) signaling pathway - wild type cell line counter screen (AID 1259384; calls by dose curve)
In short: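 Wild-type Hek293 cells, 800/well, 18 h at 37C, then compound with Ro20-1724 for 30 min RT. cAMP by HTRF (cAMP-d2/anti-cAMP cryptate), 1 h RT, fluorescence read. 15 concentrations, triplicates.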

[14] = biological target: Thyrotropin receptor (Homo sapiens) (UniProt P16473); assay: qHTS assay to identify small molecule antagonists of the thyroid stimulating hormone receptor (TSHR) signaling pathway (AID 1259385; calls by dose curve; further: nearly all actives have a fitted effect of over 20% in size; further: potency means the concentration at half of the fitted maximal effect)
In short: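 TSHR-HEK293 cells (800/well) plated 18 h, then compounds with Ro20-1724 and TSH at 1.5 ng/mL final, 30 min at room temperature. cAMP quantified by HTRF (cAMP-d2/anti-cAMP-cryptate, 1 h); 15 concentrations in triplicate.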

[15] = qHTS assay to identify small molecule antagonists of the TGF-beta/Smad signaling pathway - cell viability counter screen (AID 1346824); further: nearly all actives have a fitted effect of over 50% in size
In short: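 SBE-bla HEK 293T cells, incubated overnight, then compound plus 0.25 ng/mL TGF-beta1 (stock added) for 5 hr at 37 C. Viability was read in the same wells by CellTiter-Glo luminescence after 30 min at room temperature.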

[16] = qHTS assay to identify small molecule agonists of the TGF-beta/Smad signaling pathway (AID 1346859; active means well fitted activation curve with a large enough effect in the signal ratio in the repeat runs, not every such curve was filed as active; the % refers to the signal ratio; further: series mostly up to about 77 µM)
In short: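 Beta-lactamase reporter activity downstream of Smad binding elements was measured in stably transfected HEK 293T cells; compounds were incubated for 5 hr, substrate for 2 hr at room temperature.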

[17] = biological target: Progesterone receptor (Homo sapiens) (UniProt P06401); assay: qHTS assay to identify small molecule antagonists of the progesterone receptor (PR) signaling pathway (AID 1346795; active means well fitted inhibition curve with a large enough effect in the signal ratio in the repeat runs, not every such curve was filed as active; the % refers to the signal ratio)
In short: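 Screening used a GripTite HEK293T line with PR-responsive UAS-beta-lactamase. Cells were challenged with compound in the presence of 1 nM R5020 final for 16 hr at 37C; B/G FRET substrate, 2 hr room temperature, fluorescence.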

[18] = biological target: Thyrotropin-releasing hormone receptor (Homo sapiens) (UniProt P34981); assay: qHTS assay to identify small molecule antagonists of the thyrotropin-releasing hormone receptor (TRHR) signaling pathway (AID 1346877; active means well fitted inhibition curve with a large enough effect in the repeat runs, not every such curve was filed as active; further: series mostly up to about 51 µM)
In short: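 TRHR-expressing HEK293 cells loaded with calcium dye for 2 h at 37 C; compounds pre-incubated 5 min at room temperature before TRH challenge at 1 nM final. Intracellular calcium fluorescence read kinetically for 3 min; 15 concentrations in triplicate.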

[19] = Human pregnane X receptor (PXR) small molecule agonists, qHTS cell viability counter screen (AID 1346977); further: nearly all actives have a fitted effect of over 50% in size; further: potency means the concentration at half of the fitted maximal effect
In short: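 After a 5hr pre-incubation, PXR-Luc HepG2 cells received compounds plus positive control in DMSO and were kept 24hr at 37C. Cell viability was quantified by fluorescence from CellTiter-Fluor added for the final hour.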

[20] = qHTS assay to identify small molecule agonists of the TGF-beta/Smad signaling pathway - cell viability counter screen (AID 1346829); further: nearly all actives have a fitted effect of over 45% in size; further: potency means the concentration at half of the fitted maximal effect
In short: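 Same-well cytotoxicity: CellTiter-Glo added after the 2 hr room-temperature beta-lactamase substrate step, luminescence measured 30 min later; cells had 5 hr of compound at 37 C.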

Thyrotropin-releasing hormone receptor (Homo sapiens), sequence (P34981 whole entry, looked up): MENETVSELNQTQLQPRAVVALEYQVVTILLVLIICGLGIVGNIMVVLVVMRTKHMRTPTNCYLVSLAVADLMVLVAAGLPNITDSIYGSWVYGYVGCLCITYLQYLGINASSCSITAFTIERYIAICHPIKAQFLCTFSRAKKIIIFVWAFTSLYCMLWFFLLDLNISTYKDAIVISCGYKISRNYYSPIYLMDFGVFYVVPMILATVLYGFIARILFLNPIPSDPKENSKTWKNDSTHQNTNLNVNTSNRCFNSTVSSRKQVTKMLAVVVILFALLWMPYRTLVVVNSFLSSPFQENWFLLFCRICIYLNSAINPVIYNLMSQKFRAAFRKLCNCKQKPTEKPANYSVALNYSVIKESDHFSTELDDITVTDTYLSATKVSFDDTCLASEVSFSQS
Thyrotropin receptor (Homo sapiens), sequence (P16473 whole entry, looked up): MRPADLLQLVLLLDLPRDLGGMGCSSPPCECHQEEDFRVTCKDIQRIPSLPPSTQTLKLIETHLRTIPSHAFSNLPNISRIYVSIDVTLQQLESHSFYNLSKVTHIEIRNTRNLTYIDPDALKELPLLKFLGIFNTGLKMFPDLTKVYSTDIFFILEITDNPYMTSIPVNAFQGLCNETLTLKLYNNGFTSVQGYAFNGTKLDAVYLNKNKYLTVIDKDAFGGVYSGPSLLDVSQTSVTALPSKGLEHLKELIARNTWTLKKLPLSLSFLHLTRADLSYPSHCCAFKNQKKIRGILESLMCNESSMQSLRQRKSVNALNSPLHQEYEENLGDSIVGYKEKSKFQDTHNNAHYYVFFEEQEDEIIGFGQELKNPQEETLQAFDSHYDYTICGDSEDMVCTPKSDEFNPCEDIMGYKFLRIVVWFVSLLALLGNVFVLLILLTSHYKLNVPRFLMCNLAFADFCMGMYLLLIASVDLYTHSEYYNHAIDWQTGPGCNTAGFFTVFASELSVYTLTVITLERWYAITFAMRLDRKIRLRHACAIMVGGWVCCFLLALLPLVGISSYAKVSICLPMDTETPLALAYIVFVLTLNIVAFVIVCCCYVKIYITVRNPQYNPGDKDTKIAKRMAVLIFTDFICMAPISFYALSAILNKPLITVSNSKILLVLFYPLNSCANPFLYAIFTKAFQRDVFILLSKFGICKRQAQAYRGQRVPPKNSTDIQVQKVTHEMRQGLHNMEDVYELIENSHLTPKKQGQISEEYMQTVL
Androgen receptor (Homo sapiens), sequence (P10275 whole entry, looked up): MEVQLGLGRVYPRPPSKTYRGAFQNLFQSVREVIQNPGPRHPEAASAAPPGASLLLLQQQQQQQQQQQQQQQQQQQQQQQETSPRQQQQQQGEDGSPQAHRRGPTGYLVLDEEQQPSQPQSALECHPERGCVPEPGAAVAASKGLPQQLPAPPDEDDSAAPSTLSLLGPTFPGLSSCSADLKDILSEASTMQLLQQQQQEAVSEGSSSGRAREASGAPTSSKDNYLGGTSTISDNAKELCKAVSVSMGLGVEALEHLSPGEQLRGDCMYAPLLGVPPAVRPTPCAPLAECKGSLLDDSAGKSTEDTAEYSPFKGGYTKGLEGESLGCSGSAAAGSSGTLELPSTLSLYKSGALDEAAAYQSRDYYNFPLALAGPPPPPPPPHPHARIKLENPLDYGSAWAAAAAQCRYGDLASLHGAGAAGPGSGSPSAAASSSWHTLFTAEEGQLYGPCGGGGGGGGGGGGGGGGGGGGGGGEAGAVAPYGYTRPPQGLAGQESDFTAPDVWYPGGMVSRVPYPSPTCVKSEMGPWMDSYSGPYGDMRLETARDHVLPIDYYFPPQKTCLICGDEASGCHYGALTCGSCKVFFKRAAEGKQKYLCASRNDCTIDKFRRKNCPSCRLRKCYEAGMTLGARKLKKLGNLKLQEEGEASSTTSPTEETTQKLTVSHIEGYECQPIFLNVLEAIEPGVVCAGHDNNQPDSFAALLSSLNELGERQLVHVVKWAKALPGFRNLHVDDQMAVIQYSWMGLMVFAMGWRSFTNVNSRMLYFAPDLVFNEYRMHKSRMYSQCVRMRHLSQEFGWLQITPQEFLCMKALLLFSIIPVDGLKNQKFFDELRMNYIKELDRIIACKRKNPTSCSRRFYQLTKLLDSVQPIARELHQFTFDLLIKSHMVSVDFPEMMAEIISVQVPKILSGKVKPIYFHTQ
Estrogen receptor (Homo sapiens), sequence (P03372 whole entry, looked up): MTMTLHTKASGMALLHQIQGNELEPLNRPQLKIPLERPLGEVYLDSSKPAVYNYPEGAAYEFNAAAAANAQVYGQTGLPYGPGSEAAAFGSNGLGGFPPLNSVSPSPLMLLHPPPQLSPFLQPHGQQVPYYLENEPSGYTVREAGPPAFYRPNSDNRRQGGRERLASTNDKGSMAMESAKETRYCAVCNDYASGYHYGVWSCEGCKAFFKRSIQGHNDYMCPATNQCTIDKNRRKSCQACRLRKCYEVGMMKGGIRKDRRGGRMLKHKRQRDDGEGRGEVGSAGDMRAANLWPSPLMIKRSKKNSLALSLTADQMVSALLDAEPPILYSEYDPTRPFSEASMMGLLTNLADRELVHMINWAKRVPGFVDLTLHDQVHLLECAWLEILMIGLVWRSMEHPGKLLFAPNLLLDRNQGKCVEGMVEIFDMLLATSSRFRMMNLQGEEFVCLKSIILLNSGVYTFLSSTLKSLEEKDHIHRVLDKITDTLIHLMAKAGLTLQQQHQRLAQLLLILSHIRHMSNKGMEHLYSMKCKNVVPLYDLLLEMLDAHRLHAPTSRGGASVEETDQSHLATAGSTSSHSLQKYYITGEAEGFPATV
Progesterone receptor (Homo sapiens), sequence (P06401 whole entry, looked up): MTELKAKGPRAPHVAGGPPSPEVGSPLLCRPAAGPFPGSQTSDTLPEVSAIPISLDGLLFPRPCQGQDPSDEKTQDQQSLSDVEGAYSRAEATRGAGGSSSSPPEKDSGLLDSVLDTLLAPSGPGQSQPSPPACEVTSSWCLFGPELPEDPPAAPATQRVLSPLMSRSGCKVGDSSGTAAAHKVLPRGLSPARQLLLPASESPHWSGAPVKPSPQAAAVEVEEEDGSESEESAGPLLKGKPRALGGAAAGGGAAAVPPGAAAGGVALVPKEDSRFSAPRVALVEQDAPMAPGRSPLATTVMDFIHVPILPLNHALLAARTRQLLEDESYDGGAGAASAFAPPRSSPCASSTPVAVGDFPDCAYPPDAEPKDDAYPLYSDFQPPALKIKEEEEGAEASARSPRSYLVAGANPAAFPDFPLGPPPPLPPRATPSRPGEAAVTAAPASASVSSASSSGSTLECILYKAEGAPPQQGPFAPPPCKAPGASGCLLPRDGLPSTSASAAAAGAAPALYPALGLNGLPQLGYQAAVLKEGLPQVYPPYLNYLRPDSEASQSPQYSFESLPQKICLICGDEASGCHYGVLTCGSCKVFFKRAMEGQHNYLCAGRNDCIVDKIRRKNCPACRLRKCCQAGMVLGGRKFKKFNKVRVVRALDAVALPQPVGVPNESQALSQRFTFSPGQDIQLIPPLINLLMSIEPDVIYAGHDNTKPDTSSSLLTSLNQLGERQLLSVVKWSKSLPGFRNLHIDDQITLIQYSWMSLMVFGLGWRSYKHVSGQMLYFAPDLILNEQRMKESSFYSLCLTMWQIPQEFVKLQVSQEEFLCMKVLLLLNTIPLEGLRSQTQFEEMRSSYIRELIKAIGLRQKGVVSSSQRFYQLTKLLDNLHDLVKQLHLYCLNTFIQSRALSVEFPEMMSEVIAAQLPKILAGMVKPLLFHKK

SMILES	Potency [1]	Potency [2]	Potency [3]	Potency [4]	Potency [5]	outcome [6]	Potency [7]	Potency [8]	Potency [9]	Potency [10]	Potency [11]	Potency [12]	Potency [13]	Potency [14]	Potency [15]	outcome [16]	Potency [17]	Potency [18]	Potency [19]	Potency [20]
C[C@H]1O[C@@H](O[C@H]2CC[C@@]3(C)[C@H](CC[C@@H]4[C@@H]3C[C@@H](O)[C@]3(C)[C@@H](C5=CC(=O)OC5)CC[C@]43O)C2)C[C@H](O)[C@@H]1O[C@H]1C[C@H](O)[C@H](O[C@H]2C[C@H](O)[C@H](O[C@@H]3O[C@H](CO)[C@@H](O)[C@H](O)[C@H]3O)[C@@H](C)O2)[C@@H](C)O1	0.168 µM (active)	inactive	0.188 µM (active)	inactive	inactive	inactive	0.298 µM (active)	0.266 µM (active)	inactive	inactive	inactive	inactive								
CC/C=C\C/C=C\C/C=C\CCCCCCCC(=O)OC	48.6 µM (active)	inactive	inactive		inactive	inactive	inactive		inactive		61.1 µM (active)		inactive	inactive	inactive	inactive				
CCN(CCC#N)c1ccc(N=Nc2ccc([N+](=O)[O-])cc2)cc1	inactive	inactive	inactive		inactive	inactive	inactive	inactive	inactive	inactive	inactive	inactive	inactive	inactive	inactive	inactive	inactive	inactive	inactive	
C=Cc1ccncc1	inactive	inactive	inactive			inactive	inactive	inactive	inactive	inactive		inactive	inactive	inactive	inactive	inactive	inactive	inactive	inactive	inactive
Oc1ccc2c(c1)CCC2	inactive	inactive	inactive	inactive	inactive		inactive	inactive	inactive	inactive		inactive			inactive	inactive			inactive	inactive
C=C1C(CCl)(CCl)C2(Cl)C(Cl)C(Cl)C1(Cl)C2(Cl)Cl (stereo not given)	48 µM (active)	inactive					67.8 µM (active)		inactive		53.8 µM (active)	48 µM (active)	inactive	inactive	inactive	inactive		inactive		54.3 µM (active)
CCCCCCCCCCCCCCCCCCNC(=O)OC1CCN(C(=O)OC[C@H](COC(=O)N(Cc2cccc[n+]2CC)C(=O)c2ccccc2OC)OC)CC1	26.6 µM (active)	inactive		inactive	26.6 µM (active)				inactive	inactive		inactive	inactive	29.8 µM (active)				inactive	26.6 µM (active)	
CC1=C(/C=C/C(C)=C/C=C/C(C)=C\C(=O)O)C(C)(C)CCC1	9.72 µM (active)		inactive	inactive	inactive	inactive		inactive	inactive	inactive					inactive	inactive	inactive	inactive	inactive	inactive
